# Data: ChEMBL document CHEMBL4513216, “Probing the Open Global Health Chemical Diversity Library for Multistage-Active Starting Points for Next-Generation Antimalarials” (ACS Infect Dis, 2020)
# Screen size: about 69,000 compounds; about 8,600 (12%) showed an effect of 50% or more. The sample as a whole holds a higher share of strong results than the screen did.
# Test system: Plasmodium berghei
# Assay: Screen against P. berghei liver stage (PbLuc), transformed with Luciferase, at 10uM
# Format: functional, HepG2
# Conditions: tested at 10 uM
row,Structure (SMILES),INHIBITION
1,CCc1ccc(CNc2cc(-c3ccoc3C)nn2CCO)o1,54.4%
2,COCC(=O)Nc1ccc(N2CCC(OC)CC2)c(C(F)(F)F)c1,30.3%
3,Cc1ccc(CN(CCN(C)C)Cc2c(C)nc3sccn23)o1,27.675%
4,O=C(NCC(=O)N1CCc2ccccc2C1)c1cnccn1,-112%
5,COCCn1ccc2ccc(C(=O)O)cc21,-19.6%
6,Cc1ccc(F)c(S(=O)(=O)NCc2cccc(C(=O)N3CCCC3)c2)c1,17.5%
7,Cn1ccnc1-c1cnn(CC(=O)Nc2ccnn2C)c1,62.4%
8,O=C(NC1CC1)c1cc(C(F)(F)F)cc(C(F)(F)F)n1,-14.3%
9,COCc1nc(CNc2cc(C)nc(-c3ccccc3)n2)no1,-7.81%
10,CNc1cccc(C2CCCN(C(=O)c3cnccn3)C2)n1 (stereo unspecified),-37%
11,CN1CC(c2ccccc2)CC12CCN(C(=O)c1ccc(Cl)cn1)CC2 (stereo unspecified),28.5%
12,COC(=O)c1cc(OC)ccc1NCC(=O)NCC(=O)N1CCCC1,2.03%
13,CNc1nc(C)cc(NC2CCCN(C3Cc4ccccc4C3)C2)n1 (stereo unspecified),83.9%
14,COC1C[C@@H]2CN(C(=O)c3ccc(C)s3)C[C@@H]2C1 (stereo partly specified),-16.55%
15,CCCc1noc(CN2CCN(CCO)CC2)n1,9.015%
16,CC(C)c1noc(CN2CCN(C(=O)c3cccc(F)c3)CC2)n1,-31.5%
17,Cc1cc(NC(=O)Cn2ccc(-c3ccc4c(c3)OCO4)n2)n(C)n1,13.8%
18,Cn1cc(-c2ncc3c(c2C(=O)O)CCN(CC2CC2)C3)cn1,46.6%
19,COCC(=O)N1C[C@H]2CNC[C@@]2(C(=O)NCc2cc(C)n[nH]2)C1,59.5%
20,COc1ncccc1NC(=O)NCC1CC1,12.2%
21,Cc1nc(Cn2c3c(ccc2=O)CCN(CC2CC2)CC3)cs1,-8.85%
22,CS(=O)(=O)N1CCN(C(=O)CCn2cccn2)CC1,17.32%

row,Structure (SMILES),INHIBITION
1,CCc1ccc2nc(NCCOCCO)cc(C)c2c1,-46.7%
2,Clc1cc(N2CCN(C3CCOCC3)CC2)nc2[nH]ccc12,5.91%
3,O=C(c1ncn2c1CNS(=O)(=O)c1ccccc1-2)N1CCCCCC1,68.4%
4,COc1ccc(S(N)(=O)=O)cc1C(=O)N(C)Cc1cc(C)on1,51.2%
5,Cc1cc(-c2cnc(N3CCN(C)CC3)nc2C(C)C)on1,47.95%
6,Cn1cc(C(=O)CC2CCCN2C(=O)c2ccncc2F)cn1 (stereo unspecified),10%
7,O=C(CC1CCCC1)N1C[C@@H]2CCN(c3cccnc3)C[C@@H]2C1,60.7%
8,CN(C)S(=O)(=O)Nc1ccc(Oc2ccc3c(c2)OCO3)cc1,41.2%
9,CCc1nc(C2CCCN2Cc2nc(C3CC3)no2)no1 (stereo unspecified),-34.9%
10,Cc1noc(C)c1C(=O)NCc1ccc(N2CCOCC2)nc1,5.03%
11,COc1ccc(-n2cc(CNC(=O)c3ccccn3)nn2)cc1,-15.9%
12,CN(Cc1ccc(Cl)s1)C(=O)Nc1ccc(N(C)C)nc1,58.8%
13,CC(O)CN1CCN(C(=O)c2cc(Cl)cc3cccnc23)CC1 (stereo unspecified),2.75%
14,Cn1ncc2c1CCCC2NCc1cccc(C(F)(F)F)c1 (stereo unspecified),89.1%
15,Cc1cc(C)cc(OCCN(C)Cc2cscn2)c1,28.1%
16,O=C(O)c1c[nH]c2cc(NS(=O)(=O)c3cc(F)ccc3Cl)ccc12,-31.8%
17,CCc1nc(CN(C)C2CCCN(c3cccnn3)C2)no1 (stereo unspecified),14.1%
18,CN1C[C@@H](N)C[C@H]1C(=O)N1CCC(Cc2ccc(F)cc2)CC1,58.1%
19,CN1CCN(Cc2cn3c(n2)CN(C(=O)c2cccn2C)CC3)CC1,54.7%
20,CC(=O)Nc1nc(C(=O)N2CCCC(n3nc(C)nc3C)C2)cs1 (stereo unspecified),53.9%
21,O=C(Cn1cccc1)NCC1CCN(Cc2cc3ccccc3[nH]2)C1 (stereo unspecified),46.7%
22,O=C(NC1CCN(c2ccccc2OC(F)F)C1)c1c[nH]nn1 (stereo unspecified),-39.7%

row,Structure (SMILES),INHIBITION
1,O=C(c1cocn1)N1CCC[C@]2(C[C@@H](Oc3ncccc3F)CO2)C1,-26.5%
2,Cc1cc(C)cc(C(=O)Nc2cn[nH]c2)c1,7.77%
3,COc1ccccc1C1CNCCN1C(=O)c1ccc(F)cc1 (stereo unspecified),15.5%
4,COc1cccc(CNc2cc(N3CCCC3CO)ncn2)n1 (stereo unspecified),-14.6%
5,c1cnc(N2CCCC3(COCCN(c4nncs4)C3)C2)cn1 (stereo unspecified),17.5%
6,COc1cc(Oc2cnc3ccccc3n2)ccc1CN1CCCC1,84.9%
7,NCc1cc(-c2ccccc2)n2nccc2n1,41.2%
8,Cc1cc(NCCSc2nccn2C)n2nc(C)c(C)c2n1,24.7%
9,COc1ccc(C2CC(=O)NCc3nc(N(C)C)sc32)c(O)c1 (stereo unspecified),36.6%
10,COc1ccccc1C1CNC(=O)c2nc(-c3cnn(C)c3)[nH]c2C1 (stereo unspecified),-36.5%
11,CCN(Cc1cnn(C)c1)C[C@H]1CC[C@@H](Cc2ccc(CO)cc2)O1,-5.78%
12,Cc1nc(CN2C(=O)C[C@H]3[C@H]2CCN3C2CCOCC2)cs1,20.1%
13,CN(C(=O)c1cccc(Cl)c1)C1CCN(c2ccccn2)CC1,31.3%
14,CC(c1ccc(F)cc1F)N1CCN(CCC(=O)O)CC1 (stereo unspecified),-17.7%
15,CSc1nsc(NC(=O)c2cc(C3CC3)nn2C)n1,-64.85%
16,CCCc1noc(C(C)N2CCN(c3ccc(C#N)cn3)CC2)n1 (stereo unspecified),5.23%
17,Cc1cccc(CC2CCCN(C(=O)C3CCOCC3)C2)n1 (stereo unspecified),30.4%
18,CN(C(=O)CC1=CCCCC1)C1CCCN(CCc2ccccc2)C1 (stereo unspecified),59.2%
19,CCCc1cc(C(=O)N(Cc2cccnc2)C2CCCCC2)[nH]n1,-9.87%
20,O=C(CCn1ccc2ccccc21)N1CCC(Nc2cccnc2)CC1,-22.4%
21,Cc1cc(C)c2c(NCc3nncn3C3CCCCC3)ncnc2n1,-41.4%
22,CNc1cnc(CC2COCCN(CCOc3ccccc3)C2)cn1 (stereo unspecified),39.7%
